Values joined by “and” are separate entries in the source; they are usually repeats but may differ in a detail not shown here. Equal values may be shown once. Records with an inconclusive call do not appear. A call without a number means that no potency is given here. Where a structure was tested more than once in an assay, its records may differ in their call. Active and inactive are the calls of the source. Calls follow the shape of the full dose curve.

One experiment is described as follows: qHTS assay to identify small molecule agonists of the sonic hedgehog signaling (Shh) pathway (AID 1259368). Also: nearly all actives have a fitted effect of over 15% in size. As to conditions: NIH/3T3 Gli1-Luc reporter, luciferase, 24 h, stronger effect = higher value; series mostly up to 92.4 µM; activity change: at the top concentration. A digest of the protocol: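 NIH/3T3-derived 3T3Gli1-Luc cells with stably integrated Gli1-driven firefly luciferase, 2,000 cells/well, compounds added after 4 hr. Incubated 24 hr at 37C, 5% CO2; luminescence read after 30 min with luciferase reagent at room temperature.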
For orientation: qHTS replaces the single test concentration by a dilution series.
As to `CCCCCCCC(=O)OC`, the compound was classed as inactive.

For `CC1=C(C)S(=O)(=O)CCS1(=O)=O`, the call was inactive.

For `OCC(CO)(CBr)CBr`, the compound was called inactive.

As to `CN(C)CCC(c1ccc(Cl)cc1)c1ccccn1` (stereo not given), the compound was classed as inactive.

On to `CN(C)CCCN`, for which the outcome was inactive.

As for `C=C(C)C(=O)OCCOCCOCCOC(=O)C(=C)C`, the compound was called inactive.

Take `CCCCC(CC)CO` (stereo not given): the result was inactive.

As for `Cc1ccc(N(C)C)cc1`, the compound was called inactive.

With `O=C(O)c1cc(C(=O)O)cc(S(=O)(=O)O)c1`, the compound was called inactive.

Take `O=C(O)c1ccc(C(=O)O)cc1`: the compound was called inactive.

As for `CCCCCCCCCCCCOCCO`, the compound was classed as inactive.

In the case of `CC(O)COCC(C)O` (stereo not given), the result was inactive.

`C[C@H]1C[C@H]2[C@@H]3CCC4=CC(=O)C=C[C@]4(C)[C@@]3(F)[C@@H](O)C[C@]2(C)[C@@]1(O)C(=O)CO`: the outcome was inactive.

As to `CCOC(=O)NNc1nncc2ccccc12`, the compound was classed as inactive.

Regarding `COc1ccc(Nc2ccccc2)c(C)c1`, the call was inactive.

As for `O=S(=O)(O)c1ccc2ccccc2c1`, the result was inactive.

As for `Cc1cnc(C(=O)NCCc2ccc(S(=O)(=O)NC(=O)NC3CCCCC3)cc2)cn1`, the result was inactive.

In the case of `O=C1CCC(N2C(=O)c3ccccc3C2=O)C(=O)N1` (stereo not given), the outcome was inactive.

With `Cc1cccnc1`, the compound was classed as inactive.

`OCCOCCN1CCN(C2=Nc3ccccc3Sc3ccccc32)CC1`: the compound was classed as inactive.

In the case of `CC[C@H](C)C(=O)O[C@H]1C[C@@H](C)C=C2C=C[C@H](C)[C@H](CC[C@@H]3C[C@@H](O)CC(=O)O3)[C@H]21`, the outcome was inactive.

Consider `CCCCCOC(C)=O`, for which the call was inactive.

Take `O=[N+]([O-])c1ccc(/C=C/c2ccc([N+](=O)[O-])cc2S(=O)(=O)O)c(S(=O)(=O)O)c1`: the call was inactive.

In the case of `Cc1cccc(O)c1`, the compound was classed as inactive.

For the compound `CCCCCC(N)=O`, the compound was classed as inactive.

`Cc1ccc(S(N)(=O)=O)cc1`: the result was inactive.

On to `COS(C)(=O)=O`, for which the compound was classed as inactive.

For `CCCC(C)=O`, the compound was called inactive.

On to `OCc1cccnc1`, for which the outcome was inactive.

Consider `C=CCOC(=O)c1ccccc1C(=O)OCC=C`, for which the compound was called inactive.

On to `CCCSc1ccc2nc(NC(=O)OC)[nH]c2c1`, for which the compound was called inactive.

On to `O=P(OC(CCl)CCl)(OC(CCl)CCl)OC(CCl)CCl`, for which the compound was classed as inactive.

Consider `COc1ccc2cc([C@H](C)C(=O)O)ccc2c1`, for which the compound was called inactive.

Take `O=C(O)[C@H](O)[C@@H](O)[C@H](O)[C@H](O)CO`: the call was inactive.

Turning to `Cc1cc(C)c(C)cc1C`, the call was inactive.

Consider `CCCCOC(=O)COc1ccc(Cl)cc1Cl`, for which the compound was classed as inactive.

`C[C@H]1C[C@@H]2[C@H]([C@@H](O)C[C@@]3(C)[C@H]2CC[C@]3(O)C(=O)CO)[C@@]2(C)C=CC(=O)C=C12`: the outcome was inactive.

With `C=C(C)C(=O)Nc1ccc(Cl)c(Cl)c1`, the compound was classed as inactive.

Another experiment in a line: qHTS assay to identify small molecule antagonists of the sonic hedgehog signaling (Shh) pathway (AID 1259369). Also: nearly all actives have a fitted effect of over 45% in size. Also: potency is read from the fitted curve at half-maximal effect. The conditions noted are these: NIH/3T3 Gli1-Luc reporter, Shh antagonist, luminescence 24 h; series mostly up to 92.4 µM; activity change, negative = inhibition: at the top concentration. An outline of the steps: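 NIH/3T3-derived Gli1-Luc reporter cells plated 4 h, dosed with compound, then stimulated with conditioned medium for 24 h at 37 C. Firefly luciferase luminescence read after 30 min with detection reagent at room temperature.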
`CCCCCCCC(=O)OC`: the Potency result is “inactive”.

Take `CCN(CC)CCCC(C)Nc1ccnc2cc(Cl)ccc12` (stereo not given): the Potency was 5.8 µM (active) and the activity change, negative = inhibition was -20.4% [at 8.39 µM] (inactive).

In the case of `CC1=C(C)S(=O)(=O)CCS1(=O)=O`, the Potency is 21.3 µM (active) and 38.6 µM (active).

Consider `OCC(CO)(CBr)CBr`, for which the Potency entry is “inactive”.

As for `CN(C)CCC(c1ccc(Cl)cc1)c1ccccn1` (stereo not given), the Potency was 24.4 µM (active) and 17.2 µM (active).

Consider `CN(C)CCCN`, for which the Potency entry was “inactive”.

For `CCCCC(CC)CO` (stereo not given), the Potency result was “inactive”.

In the case of `Cc1ccc(N(C)C)cc1`, the “activity change, negative = inhibition” value was 10.2% (inactive).

For `O=C(O)c1cc(C(=O)O)cc(S(=O)(=O)O)c1`, the Potency entry was “inactive”.

With `O=C(O)c1ccc(C(=O)O)cc1`, the Potency entry is “inactive”.

Turning to `CCCCCCCCCCCCOCCO`, the Potency is 27.3 µM (active) and inactive.

On to `CC(O)COCC(C)O` (stereo not given), for which the Potency result is “inactive”.

On to `C[C@H]1C[C@H]2[C@@H]3CCC4=CC(=O)C=C[C@]4(C)[C@@]3(F)[C@@H](O)C[C@]2(C)[C@@]1(O)C(=O)CO`, for which the Potency result is “inactive”.

With `CCOC(=O)NNc1nncc2ccccc12`, the Potency entry was “inactive”.

For the compound `COc1ccc(Nc2ccccc2)c(C)c1`, the “activity change, negative = inhibition” value is 5.34% (inactive).

Regarding `O=S(=O)(O)c1ccc2ccccc2c1`, the Potency entry was “inactive”.

As to `Cc1cnc(C(=O)NCCc2ccc(S(=O)(=O)NC(=O)NC3CCCCC3)cc2)cn1`, the “activity change, negative = inhibition” value is 27.2% [at 42.5 µM] (inactive).

Turning to `O=C1CCC(N2C(=O)c3ccccc3C2=O)C(=O)N1` (stereo not given), the Potency result is “inactive”.

As to `Cc1cccnc1`, the Potency entry is “inactive”.

With `OCCOCCN1CCN(C2=Nc3ccccc3Sc3ccccc32)CC1`, the “activity change, negative = inhibition” value is -7.8% [at 42.5 µM] (inactive).

On to `CCCCCOC(C)=O`, for which the Potency result is “inactive and 27.3 µM (active)”.

As to `O=[N+]([O-])c1ccc(/C=C/c2ccc([N+](=O)[O-])cc2S(=O)(=O)O)c(S(=O)(=O)O)c1`, the Potency result was “inactive”.

For `Cc1cccc(O)c1`, the “activity change, negative = inhibition” value was 5.96% (inactive).

As for `CCCCCC(N)=O`, the Potency result is “inactive”.

As for `Cc1ccc(S(N)(=O)=O)cc1`, the Potency entry is “inactive”.

Regarding `COS(C)(=O)=O`, the Potency result was “inactive”.

Turning to `CCCC(C)=O`, the Potency result is “inactive”.

As to `OCc1cccnc1`, the Potency result was “inactive”.

On to `C=CCOC(=O)c1ccccc1C(=O)OCC=C`, for which the Potency entry is “inactive”.

As to `O=P(OC(CCl)CCl)(OC(CCl)CCl)OC(CCl)CCl`, the Potency entry is “inactive”.

In the case of `COc1ccc2cc([C@H](C)C(=O)O)ccc2c1`, the Potency result was “inactive”.

With `O=C(O)[C@H](O)[C@@H](O)[C@H](O)[C@H](O)CO`, the Potency entry is “inactive”.

As to `Cc1cc(C)c(C)cc1C`, the Potency entry was “inactive”.

In the case of `CCCCOC(=O)COc1ccc(Cl)cc1Cl`, the Potency result is “inactive”.

Consider `C[C@H]1C[C@@H]2[C@H]([C@@H](O)C[C@@]3(C)[C@H]2CC[C@]3(O)C(=O)CO)[C@@]2(C)C=CC(=O)C=C12`, for which the “activity change, negative = inhibition” value is -26.5% [at 42.5 µM] (inactive).

Regarding `C=C(C)C(=O)Nc1ccc(Cl)c(Cl)c1`, the Potency was 17.4 µM (active) and 43.1 µM (active).

The values are drawn from PubChem BioAssay (Tox21).
